High-throughput results as filed in PubChem.
USP17 inh = human USP17-like deubiquitinase inhibition; inhibition, % at 50 µM; A8MUK1; 6.5% of 47,000 active; purified USP17, Ub-rhodamine cleavage fluorescence, 3 h
Target sequence (A8MUK1 whole entry, looked up): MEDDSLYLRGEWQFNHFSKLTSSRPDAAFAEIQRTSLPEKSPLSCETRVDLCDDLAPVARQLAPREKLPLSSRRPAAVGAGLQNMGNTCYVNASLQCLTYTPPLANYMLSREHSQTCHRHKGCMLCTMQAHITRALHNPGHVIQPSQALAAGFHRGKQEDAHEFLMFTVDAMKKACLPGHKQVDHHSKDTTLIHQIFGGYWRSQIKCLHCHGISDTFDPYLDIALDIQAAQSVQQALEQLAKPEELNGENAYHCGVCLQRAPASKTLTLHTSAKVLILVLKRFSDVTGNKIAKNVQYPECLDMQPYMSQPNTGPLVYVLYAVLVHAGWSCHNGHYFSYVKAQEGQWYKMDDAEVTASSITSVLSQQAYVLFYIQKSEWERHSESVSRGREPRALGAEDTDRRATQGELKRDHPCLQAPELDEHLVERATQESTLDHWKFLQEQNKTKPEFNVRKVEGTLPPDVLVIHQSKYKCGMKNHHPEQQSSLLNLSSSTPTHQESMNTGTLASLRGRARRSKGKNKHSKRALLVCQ
USP30 block = blocks human USP30 ubiquitin-rhodamine cleavage. purified USP30, Ub-rhodamine cleavage fluorescence. inhibition, % at 25 µM. 5.3% of 47,000 active. AID 1645860. Q70CQ3
Numbers without * were called inactive. This is a sample that favours compounds with a hit; in the whole collection about 9.6% have one here. No stated cut-off is given here; in the data, active means inhibition above about 30%; inactive means the rest.

For O=C(NCc1ccccn1)c1ccc(-c2ccc(N3CCSCC3)nc2)cc1 the results were USP17 inh 60* and USP30 block 82*.
COc1ccc(NC(=O)CS(=O)(=O)c2[nH]c(-c3ccccc3)nc2-c2ccc(C)cc2)cc1 was read as USP17 inh 24 and USP30 block 30.
`CCCn1ccc(C(=O)N2[C@@H](CNC(C)=O)C[C@]3(C)[C@H]2CCCC[C@]3(C)O)n1` gave USP17 inh 6 and USP30 block 11.
For CSCc1cc(NCc2ccccc2)nc(-c2ccncc2)n1 the results were USP17 inh 23 and USP30 block 41*.
`O=c1[nH]c(-c2ccccn2)nc2c1CCN(Cc1cnn(-c3ccccc3)c1)C2` gave USP17 inh 55* and USP30 block 19.
Screening COc1ccc(C(=O)C2CC(=O)Nc3c2c(C)nn3-c2ccc(Br)cc2)cc1 (stereo not drawn) returned USP17 inh 58* and USP30 block 23.
CSc1ccccc1NC(=O)N1CCC2(CC1)NC(=O)C(CC(C)C)NC2=O (stereo not drawn) was read as USP17 inh -5 and USP30 block -1.
O=C(NC1CCCC1)c1cccc(-c2cnc(NC3CCCCC3)nc2)c1 was read as USP30 block 3.
`CC1(C)OC(=O)[C@@]2(C)N[C@]1(C)C[C@@H]2C(=O)Nc1ccccc1` gave USP17 inh 4 and USP30 block 6.
Screening O=C(NCC1CCCO1)C1CN(C(=O)c2ccc3c(c2)OCO3)C1 (stereo not drawn) returned USP17 inh -48 and USP30 block 6.
O=C(NC1CC1)c1cnc(-c2ccccc2)nc1Sc1cccc(C(F)(F)F)c1 was read as USP17 inh 18.
COc1cc(Cl)c(C)cc1NC(=O)Cn1c(=O)n(CC(=O)NCc2ccco2)c(=O)c2ccccc21 was read as USP17 inh 50* and USP30 block 28.
CC(=O)Nc1c(-c2ccc3c(c2)OCO3)c(=O)c2ccccc2n1C was read as USP17 inh 12 and USP30 block 49*.
CC(C)(C)OC(=O)NC[C@H]1C[C@@]2(C)[C@H](O)CCCC[C@H]2N1C(=O)c1ncc[nH]1 was read as USP30 block -37.
Screening COc1cccc(C(=O)OCC(=O)Nc2ccc(C)c(S(=O)(=O)N3CCCCC3)c2)c1OC returned USP17 inh 7 and USP30 block 11.
`COc1cc(O)c2c(O)c3c(cc2c1)C[C@@]1(O)CC(=O)C(C(N)=O)=C(O)[C@@]1(O)C3=O` gave USP17 inh 30* and USP30 block -120.
Screening COc1ccccc1/C=C/C(=O)Nc1sc2c(c1C(N)=O)CCCC2 returned USP17 inh 2 and USP30 block -1.
For COc1ccccc1CNc1nc(-c2nnc(-c3ccccc3)o2)nc2ccccc12 the results were USP17 inh 38* and USP30 block 44*.
`Cc1sc(-c2ccncc2)nc1OC(=O)c1ccc(F)cc1F` gave USP17 inh 3 and USP30 block 6.
COc1ccc2nc(NC(=O)CN3CCC(C(N)=O)CC3)sc2c1 was read as USP17 inh 3 and USP30 block 29.
Screening O=C(Cc1ccccc1)Nc1cc(-c2nc3cnccc3o2)ccc1Cl returned USP17 inh 15 and USP30 block -39.
`CC(C(=O)Nc1ccc(F)cc1)n1cnc2nc(N3CCCCC3)ncc2c1=O` (stereo not drawn) gave USP17 inh -23 and USP30 block -112.
Screening Cc1ccc(C(=O)NCCc2nnc3ccc(SCC(=O)NCc4ccc(F)cc4)nn23)cc1 returned USP17 inh 17 and USP30 block 30.
`CC1CCC(NC(=O)C2(C)Cc3ccccc3C(=O)N2C2CCCCC2)CC1` (stereo not drawn) gave USP17 inh 14 and USP30 block 30*.
COc1ccccc1N(CC(=O)NCc1ccc2c(c1)OCO2)C(=O)CCC(=O)Nc1ccccn1 was read as USP17 inh 0 and USP30 block -4.
Screening Cc1nnc(-c2ccc3ccn(CC(=O)N4CCCc5ccccc54)c3c2)o1 returned USP17 inh 86*.
`CNc1ncc(C(=O)c2ccc(Br)cc2)s1` gave USP17 inh 47* and USP30 block 39*.
Screening CC(=O)N1CCc2cc(S(=O)(=O)Nc3ccccc3C)ccc21 returned USP17 inh -5 and USP30 block -17.
COCCNC(=O)c1c(C)oc2c1CN(Cc1ccc(F)cc1)CC2 was read as USP17 inh -44 and USP30 block -52.
For O=C(NCc1ccc(-c2nc3cnccc3o2)cc1)c1cc2ccccc2o1 the results were USP17 inh 81* and USP30 block -14.
Screening O=C(COc1ccccc1[N+](=O)[O-])Nc1cccc(-c2nc3ccccc3[nH]2)c1 returned USP17 inh -51 and USP30 block 15.
`O=c1c2[nH]c3ccc(Br)cc3c2ncn1CCN1CCNCC1` gave USP17 inh 38* and USP30 block 40*.
`Cc1nc(N(C)C)ncc1C(=O)N1Cc2ccccc2OC2(CCOCC2)C1` gave USP17 inh -2 and USP30 block 0.
Screening COc1cccc(C(=O)NCc2ccc(-c3ccc(F)cc3)o2)c1 returned USP17 inh 13 and USP30 block 12.
`CCCc1cc(=O)oc2c(C)c(OC(C)C(=O)NCC(=O)N3CC[C@@]4(O)CCCC[C@H]4C3)ccc12` (stereo partly drawn) gave USP17 inh 2 and USP30 block 11.
`CC1CS(=O)(=O)N(c2ccc(C(=O)Nc3ccc4c(c3)OCCO4)cc2)C1=O` (stereo not drawn) gave USP17 inh 56* and USP30 block 17.
For Cc1c(Cl)cccc1NS(=O)(=O)c1ccc(N2CCCCS2(=O)=O)cc1 the results were USP17 inh 26 and USP30 block 40*.
Screening COc1cccc(-c2cncc(C3CCCN(C(=O)c4ccn[nH]4)C3)n2)c1 (stereo not drawn) returned USP17 inh -13 and USP30 block 5.
`Cc1sc2nc(CN3CCOCC3)nc(NCCc3ccc(S(N)(=O)=O)cc3)c2c1C` gave USP17 inh 10 and USP30 block -49.
CN1c2ccccc2C(=O)NC12CCN(C(=O)Nc1cccc(F)c1)CC2 was read as USP17 inh 1 and USP30 block 9.
For O=C(CCC1CCCC1)N1CCN(C(=O)c2cc(-c3cccnc3)n[nH]2)CC1 the results were USP17 inh 7 and USP30 block -18.
Screening CCc1ccc(NS(=O)(=O)c2c[nH]c3ccc([N+](=O)[O-])cc23)cc1 returned USP17 inh 60* and USP30 block 66*.
For Cc1ccc(-c2cc(C(=O)N3CCc4ccccc4C3)nn2C2CCS(=O)(=O)C2)cc1 (stereo not drawn) the results were USP17 inh 9 and USP30 block 31*.
`COc1cccc(C(=O)Nc2ccc(N)cn2)c1` gave USP17 inh 4 and USP30 block -158.
For COc1ccc(NC(=O)Cn2cc(C(=O)c3ccc(F)cc3)c(=O)c3cc(C)ccc32)cc1OC the results were USP17 inh 25 and USP30 block -1.
Screening O=C(CSc1nc2ccccc2n1S(=O)(=O)c1ccc(Br)cc1)NCCc1ccccc1 returned USP17 inh -30 and USP30 block -96.
For O=C(NC[C@H]1OC[C@@H]2CCN(c3ccccn3)C[C@@H]21)c1ccnnc1 the results were USP17 inh -7 and USP30 block -30.
Cc1cccc(OCC(=O)NCC(c2ccco2)N2CCOCC2)c1 (stereo not drawn) was read as USP17 inh -8.
Screening Cc1ccc(NC(=O)c2cccc(-c3nc(-c4ccccc4)no3)c2)nc1 returned USP17 inh 35* and USP30 block 26.
For Cc1ccc(C(=O)CC(=O)C(=O)Nc2cccc(F)c2)cc1 the results were USP17 inh -43 and USP30 block -287.
